Experimental data from PubChem BioAssay (NCATS).
Results filed as inconclusive are left out. Active and inactive are the calls of the source. Calls follow the shape of the dose curve; as a rule, active = well fitted curve in the direction sought with a large enough effect; inconclusive = small, poorly fitted or top-dose-only effect, or another doubt; inactive = no such curve, though single readings can be large; an effect the other way counts as inactive or inconclusive.

Experiment: qHTS of pediatric cancer cell lines to identify multiple opportunities for drug repurposing: Confirmatory screen for NB1643 cells (AID 1347109); also: nearly all actives have a fitted effect of over 45% in size
Conditions: NB1643 neuroblastoma cell viability; series mostly up to 45.9 µM
Procedure, shortened: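 Cells (500-1,000/well) in growth media were settled 5 h at 37 degrees C, then given compounds for 48 h. Viability was read as CellTiter-Glo luminescence. Primary runs used MIPE at 11 points (0.78 nM-46 µM) and NPC at 8 points (0.59 nM-46 µM); follow-ups used 11 points.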
Potency is read from the fitted curve at half-maximal effect.

| SMILES | Potency |
| --- | --- |
| COc1cc2ncnc(Nc3cccc(Br)c3)c2cc1OC | 18500 nM (active) |
| COc1ccc(S(=O)(=O)Nc2cccnc2Nc2ccc(O)cc2)cc1 | 522 nM (active) |
| CN[C@@H]1C[C@H]2O[C@@](C)([C@H]1OC)n1c3ccccc3c3c4c(c5c6ccccc6n2c5c31)C(=O)N[C@H]4O | 737 nM (active) |
| CN(CC(=O)N(Cc1ccc(C2CCCCC2)cc1)c1ccc(C(=O)O)c(O)c1)S(=O)(=O)c1c(F)c(F)c(F)c(F)c1F | 26100 nM (active) |

Experiment: qHTS of pediatric cancer cell lines to identify multiple opportunities for drug repurposing: Confirmatory screen for A673 cells (AID 1347110);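 also: cells exposed to compound for 48 h before the viability read; nearly all actives have a fitted effect of over 65% in size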
Conditions: A673 Ewing sarcoma cell viability; series mostly up to 45.9 µM
Procedure, shortened: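 A673 cells at 500-1,000 cells/well were dosed 5 h after plating, in dilution series up to 46 uM final; primary runs used 8 or 11 points and confirmatory runs used 11 points. Viability was read by CellTiter-Glo luminescence after 48 h, against DMSO and 2.3 uM bortezomib controls.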

| SMILES | Potency |
| --- | --- |
| Cc1[nH]c(C=C2C(=O)Nc3ccccc32)c(C)c1CCC(=O)O | inactive |
| COc1cc2ncnc(Nc3cccc(Br)c3)c2cc1OC | 14700 nM (active) |
| COC(=O)C=CC(=O)OC | inactive |
| COc1ccc(C(C)=O)c(O)c1 | inactive |
| CCN(CC)Cc1ccc2cc(COC(=O)Nc3ccc(C(=O)NO)cc3)ccc2c1 | inactive |
| COc1ccc(S(=O)(=O)Nc2cccnc2Nc2ccc(O)cc2)cc1 | 928 nM (active) |
| CNC(=O)c1cccc(-c2ccc3c(N4CCOC[C@H]4C)nc(N4CCOC[C@H]4C)nc3n2)c1 | 1470 nM (active) |
| Cn1cnc(=N)c2[nH]cnc21 | inactive |
| O=C(NC1CC1)c1cccc(-c2ccc3c(NC(=O)C4CC4)n[nH]c3c2)c1 | 4140 nM (active) |
| CN[C@@H]1C[C@H]2O[C@@](C)([C@H]1OC)n1c3ccccc3c3c4c(c5c6ccccc6n2c5c31)C(=O)N[C@H]4O | 369 nM (active) |
| CN(CC(=O)N(Cc1ccc(C2CCCCC2)cc1)c1ccc(C(=O)O)c(O)c1)S(=O)(=O)c1c(F)c(F)c(F)c(F)c1F | 13100 nM (active) |
| C=C1C(=CC=C2CCC[C@]3(C)[C@@H]([C@H](C)CCCC(C)(C)O)CC[C@@H]23)C[C@@H](O)C[C@@H]1O | inactive |
| COc1cccc2c1C(=O)c1c(O)c3c(c(O)c1C2=O)C[C@@](O)(C(C)=O)C[C@H]3O[C@H]1C[C@H](N)[C@H](O)[C@H](C)O1 | 414 nM (active) |
| O=C1NC(=O)C(=Cc2ccc3nccc(-c4ccncc4)c3c2)S1 | 4650 nM (active) |
